Assay outcomes deposited in PubChem by National Center for Advancing Translational Sciences (NCATS).
Most compounds without a hit are left out; they make up all but 4.6% or so of the library.
TRHR agonist: qHTS for Small Molecule Agonists and Allosteric Enhancers of Human TRH Receptor: Primary Screen for Agonists; activation, % at 2 µM; 360,000 compounds, 0.18% hits; AID 493084, 2011; TRHR cells, calcium flux fluo-8, FDSS agonist mode; Thyrotropin-releasing hormone receptor (Homo sapiens), P34981
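Read-out: compound-evoked intracellular calcium rise in TRHR cells, fluo-8 dye, kinetic FDSS fluorescence at 1 s/cycle following a 10-cycle baseline. Cells cultured overnight before dye loading (30 min–1.5 h, RT).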
TRHR enhancer: qHTS for Small Molecule Agonists and Allosteric Enhancers of Human TRH Receptor: Primary Screen for Enhancers; TRHR cells, fluo-8 calcium fluorescence, EC20 TRH enhancement; Thyrotropin-releasing hormone receptor (Homo sapiens), P34981; AID 493056, 2011; 360,000 compounds, 0.66% hits; enhancement, % at 2 µM; in the data active = enhancement above about 30%
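Enhancer read-out: after compound pinning and an initial kinetic agonist-mode read, an EC20 of TRH (10 nM final) was injected and fluo-8 calcium signal (Ex 480/Em 530) followed at 1 s/cycle for 100 cycles in TRHR-expressing cells.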
D1 potentiator: Potentiators of Human D1 Dopamine Receptor: qHTS; HEK293 TREx D1 cells, calcium flux, dopamine EC20 potentiation; potentiation, % at 10 µM; 360,000 compounds, 0.036% hits; AID 504651, 2011; in the data active = potentiation above about 30%
Target sequence (P21728 whole entry, looked up): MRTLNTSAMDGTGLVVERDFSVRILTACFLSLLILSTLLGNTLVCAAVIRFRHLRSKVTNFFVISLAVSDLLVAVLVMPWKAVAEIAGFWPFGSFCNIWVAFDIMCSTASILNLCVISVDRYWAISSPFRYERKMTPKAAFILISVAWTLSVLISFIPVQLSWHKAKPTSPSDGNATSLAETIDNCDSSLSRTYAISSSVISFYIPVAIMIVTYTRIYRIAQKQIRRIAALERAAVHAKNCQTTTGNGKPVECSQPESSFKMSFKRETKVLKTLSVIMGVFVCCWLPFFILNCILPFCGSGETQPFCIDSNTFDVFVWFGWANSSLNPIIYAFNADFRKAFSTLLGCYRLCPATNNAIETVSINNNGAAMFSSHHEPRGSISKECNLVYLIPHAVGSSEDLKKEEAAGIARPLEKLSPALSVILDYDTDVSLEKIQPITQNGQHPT
D1 antag: Antagonist of Human D 1 Dopamine Receptor: qHTS | D(1A) dopamine receptor (Homo sapiens), P21728 | HEK293 TREx D1 cells, calcium flux, dopamine EC80; stronger effect = lower value | activity change, negative = inhibition, % at 10 µM | 360,000 compounds, 3.2% hits | AID 504652, 2011; in the data active = activity change below about -30%
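Inducible Hek293 Trex D1 cells (tetracycline, overnight, 30 C). Calcium dye 30–90 min RT. Antagonist mode: EC80 dopamine added after 180 s compound read.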
D1 ag: Allosteric Agonists of the Human D1 Dopamine Receptor: qHTS; HEK293 T-REx D1 cells, calcium flux, agonist mode; activation, % at 2 µM; 360,000 compounds, 1% hits
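Agonism was scored from calcium flux recorded over 180 s (1 read/s) after pintool compound addition, following a 10-cycle baseline. Cells were inducible force-coupled HEK293 TREx D1, plated overnight at 30 C and loaded with no-wash calcium dye.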
Epigenetic derep: Quantitative High-Throughput Screen for Regulators of Epigenetic Control. AID 1865, 2009. Potency, µM (series often up to 53.9 µM), most hits filed as activators. murine LDR cells, GFP reporter derepression, 30 h. 280,000 compounds, 0.2% hits; active = well fitted activation curve with a large enough effect; inconclusive = small, poorly fitted or top-dose-only effect; note: nearly all actives have a fitted effect of over 60% in size
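GFP-positive cell count by laser-scanning cytometry (objects 20–120 um) after 30 h, 37 C compound exposure of murine LDR cells; reporter is CMV-GFP integrated at a silenced locus, inducible by HDAC or DNMT inhibitors.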
Each line names hits and unclear results; the compound was inactive in the other large screens. Cut-off read from the data, not from the text of the source, unless noted: active = activation above about 30%; inactive = the rest.

O=C(Nc1ccccc1)c1nnsc1S(=O)c1ccc(Cl)cc1 (centres undefined)	D1 antag -41.2
O=C(NC1CCN(Cc2ccccc2)CC1)c1ccccc1Cl	none (no result: Epigenetic derep)
Cc1ccc2nc(SCC(=O)Nc3nonc3N)[nH]c2c1	none
Cc1cc(C)n(-c2nnc(N3CCN(c4ccc(F)cc4)CC3)nn2)n1	D1 antag -42
O=c1[nH]ncc2c3ccccc3n(Cc3cccc(Cl)c3)c12	D1 ag 51.5
Cc1cccc(CNC(=O)Cn2ccc3cc(S(=O)(=O)N4CCC(C)CC4)ccc32)c1	none
O=C(CCCc1nc2ccccc2s1)NCc1ccccc1F	D1 antag -42.3
CCOc1ccc(N2C(=O)/C(=C\c3ccc(OC)c(O)c3)S(=O)(=O)C2c2cccc([N+](=O)[O-])c2)cc1 (centres undefined)	D1 antag -73
COc1cccc(C)c1NC(=O)C(OC(=O)CNC(=O)c1ccccc1)c1ccccc1 (centres undefined)	none (no result: Epigenetic derep)
Cc1ccc(C)c(OCc2cc(C(=O)N(C)Cc3ccccn3)no2)c1	D1 antag -44 (no result: Epigenetic derep)
COc1ccc(C(=O)NCCn2cc(SCc3cc(C)ccc3C)c3ccccc32)cc1	none
Cc1ccc(S(=O)(=O)N(C)Cc2ccc(C(=O)N/N=C3\CC(=O)CC(C)(C)C3)cc2)cc1	D1 antag -42
Cc1cc(=O)[nH]c(N/N=C/c2ccc([N+](=O)[O-])cc2)n1	none
COc1ccc(C(=O)COC(=O)Cn2c(C)csc2=O)c(OC)c1	D1 antag -33 (no result: Epigenetic derep)
COc1ccccc1C(=O)Nc1cccc(C(=O)OCc2cc(=O)n3cc(C)sc3n2)c1	D1 antag -31
O=S(=O)(NCC(c1cccnc1)N1CCN(c2ccc(F)cc2)CC1)c1ccc(F)cc1 (centres undefined)	none
Cc1ccsc1/C=C/C(=O)O	none
COc1ccc(N(CC(=O)Nc2ccc(C)c(C)c2)S(=O)(=O)c2ccc(C)cc2)cc1OC	none
Cn1c(C(=O)NCc2ccccc2F)cc2cc(S(=O)(=O)N3CCCCC3)ccc21	none
N=c1ccn2c(n1)OCC1C2O[C@@H](O)[C@H]1O (some centres undefined)	none (no result: TRHR agonist, TRHR enhancer, D1 potentiator, D1 antag, D1 ag)
CCC1(c2ccc(F)cc2)NC(=O)N(CC(=O)NC2CC2)C1=O (centres undefined)	none (no result: Epigenetic derep)
Cc1onc(-c2ccccc2)c1C(=O)c1c[nH]c(C(=O)NCc2ccncc2)c1	D1 antag -89
CC(=O)Nc1ccc(NC(=O)COc2ccc(-c3ccc(C#N)cc3)cc2)cc1	none (no result: Epigenetic derep)
Cc1ccc(N/C=C/c2onc(C)c2[N+](=O)[O-])cc1	D1 ag 32.6
CCc1nnc(NC(=O)CSc2ncnc3c2oc2ccccc23)s1	none
CC(C)(C)NC(=O)C(c1ccccn1)N(C(=O)c1ccc2c(c1)OCCO2)C1CCCC1 (centres undefined)	D1 antag -39
COc1cc(C)c(Cl)cc1S(=O)(=O)N1CCCC1	D1 antag -34.4
CC(C)CO/N=C1/C[C@@H](O)[C@@H](O)[C@@H]2[C@@H]3C(=O)N(c4cccc(Oc5ccccc5)c4)C(=O)[C@H]3CC[C@H]12	none (no result: TRHR agonist, TRHR enhancer, D1 potentiator, D1 antag, D1 ag)
CCC1CCCCN1C(=O)Cn1c(=O)n(-c2ccc(Cl)c(Cl)c2)c(=O)c2c(C)c(C(=O)N(C)C)sc21 (centres undefined)	D1 antag -34
CN(CC1COc2ccccc2O1)C(=O)c1cc(COc2c(F)cccc2F)on1 (centres undefined)	D1 antag -46 (no result: Epigenetic derep)
O=C(Nc1ccc(N2CCN(C(=O)c3ccco3)CC2)cc1)c1ccccc1	D1 antag -55.7
O=C(O)C1CCCCC1C(=O)OCCCCOC(=O)C1CCCCC1C(=O)O (centres undefined)	D1 antag -31
O=C(NCc1ccc(F)cc1)C1CCN(S(=O)(=O)c2ccc(Br)s2)CC1	D1 antag -30 (no result: Epigenetic derep)
CC1=C(c2ccc(C)cc2)S(=O)(=O)N(Cc2ccc(C(=O)Nc3ccc(F)cc3C)cc2)C1=O	none
Cc1[nH]c2ccccc2c1/C=N/NC(=O)c1cc(-c2cccs2)[nH]n1	D1 antag -31
O=C(CCCn1c(=O)c2cccn2c2cccnc21)Nc1ccccc1C(F)(F)F	none
O=c1c2ccccc2nc(-c2ccco2)n1CCc1ccc(O)cc1	D1 antag -41 (no result: Epigenetic derep)
Clc1ccc(-c2cnc(Oc3ccccc3)nc2)cc1	none
COc1ccc(C(=O)C2CCCN(Cc3cccn3-c3ccc(Cl)cn3)C2)c(OC)c1 (centres undefined)	D1 ag 33
O=C(CN(C(=O)CNS(=O)(=O)c1ccc(F)cc1)c1ccc(F)cc1)NCc1ccco1	D1 antag -32 (no result: Epigenetic derep)
CC(C)c1cnc2c(c1SCC(=O)c1ccccc1)c(=O)n(C)c(=O)n2C	none
CN1CCN(/N=C/c2ccc(N(c3ccccc3)c3ccccc3)cc2)CC1	none
CCOc1ccc(CSC2=NCCN2)cc1Cl	D1 antag -35.3
Cc1ccc(NC(=O)COC(=O)CCCC2=NS(=O)(=O)c3ccccc3N2)cc1C	none (no result: Epigenetic derep)
COc1ccccc1N1CCN(CCCNC(=O)c2cnn(-c3cccc(Cl)c3)c2C2CCN(C(=O)OC(C)(C)C)CC2)CC1	D1 antag -31
O=C(c1cccs1)N1CCc2c([nH]c3ccccc23)C1c1ccccn1 (centres undefined)	none
Cc1ccc2[nH]c(=O)c(CN(CCCN(C)C)C(=S)NCCc3ccccc3)cc2c1	none
Cc1ccc(Nc2cc(C)c(C#N)c3nc4ccccc4n23)c(C)c1	D1 antag -38
O=C(N/N=C/c1ccccc1F)c1cccc2ccccc12	none (no result: Epigenetic derep)
CC(=O)NC1=NN(C(C)=O)C(C)(c2cccnc2)S1 (centres undefined)	D1 antag -46
Cc1c(C)n(Cc2ccc(F)cc2)c2ccc(C(=O)NCCCN3CCOCC3)cc12	D1 antag -37 (no result: Epigenetic derep)
O=C(/C=C\c1ccc2c(c1)OCO2)NC1CC(=O)N(c2ccc(F)cc2)C1 (centres undefined)	none (no result: D1 antag)
O=C(Cn1ncc2c3ccccc3n(Cc3cccc(Cl)c3)c2c1=O)NCc1cccs1	none
